Each structure is given as a SMILES string.

The test system of this experiment is 4T1. The experiment is described as follows: % inhibition of 4T1 cell number vs DMSO control; higher = stronger growth inhibition. The conditions noted are these: 1 µM, 3 days. The method, boiled down: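 In 96-well imaging plates whose edge wells went unused, 3000 4T1-H2B-GFP mouse breast cancer cells per well were seeded in 2% FBS medium onto plastic, denuded lung matrix, mCAF1 fibroblast-derived matrix, Matrigel (15 μg/mL) or 0.2% gelatin. Sixteen hours on, kinase inhibitors went in at 1 μM final for 3 days before formalin fixation, DAPI staining and imaging on an INCell Analyzer 2200. Counting of GFP-positive nuclei gave cell numbers, from which percent inhibition relative to control was derived.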

[1] abbreviates: substrate: lung fibroblast-derived matrix.
[2] abbreviates: substrate: mCAF1 fibroblast-derived matrix.

As to `COc1ccc2c(c[n+](C)c3c4cc5c(cc4ccc23)OCO5)c1OC` [Chelerythrine Chloride], the “% inhibition of 4T1 cell number” value is 20% (substrate: Matrigel); -43% (substrate: gelatin); 4.48% under setting [1]; 8.26% under setting [2]; -4.98% (substrate: plastic).

In the case of `O=C1NC(=O)c2c1c1c3ccccc3n3c1c1c2c2ccccc2n1[C@H]1CC[C@@H]3O1`, the “% inhibition of 4T1 cell number” value runs as follows: (substrate: Matrigel) 30%; (substrate: gelatin) 44.2%; under setting [1], -1.14%; under setting [2], 29.4%; (substrate: plastic) 87.4%.

As for `O=[N+]([O-])/C=C/c1ccc2c(c1)OCO2` [Syk Inhibitor III], the “% inhibition of 4T1 cell number” value is, setting by setting: (substrate: Matrigel) -4.15%; (substrate: gelatin) -72.6%; under setting [1], -12.2%; under setting [2], -33.4%; (substrate: plastic) -19.4%.

Take `NC(=NN=Cc1ccc(-c2cccc([N+](=O)[O-])c2)o1)N[N+](=O)[O-]` [ERK Inhibitor III]: the “% inhibition of 4T1 cell number” value is, setting by setting: (substrate: Matrigel) 24.7%; (substrate: gelatin) 24.5%; under setting [1], -2.29%; under setting [2], -12.4%; (substrate: plastic) 41.4%.

In the case of `CC(C)(C)c1cc(C=C(C#N)C#N)cc(Br)c1O`, the “% inhibition of 4T1 cell number” value was 46.6% (substrate: Matrigel); -2.78% (substrate: gelatin); 2.02% under setting [1]; 0.929% under setting [2]; 35.7% (substrate: plastic).

`COc1ccc2c(c1)/C(=C/c1cnc[nH]1)C(=O)N2`: the “% inhibition of 4T1 cell number” value by setting is: (substrate: Matrigel) 24.5%; (substrate: gelatin) 50.7%; under setting [1], 8.25%; under setting [2], 17.6%; (substrate: plastic) 17.3%.

In the case of `O=S(=O)(c1c(O)c(Cl)cc(Cl)c1Cl)c1c(O)c(Cl)cc(Cl)c1Cl` [p38 MAP Kinase Inhibitor IV], the “% inhibition of 4T1 cell number” value (substrate: Matrigel) was -24.4%; the “% inhibition of 4T1 cell number” value (substrate: gelatin) amounted to 7.41%; the “% inhibition of 4T1 cell number” value under setting [1] was -2.09%; the “% inhibition of 4T1 cell number” value under setting [2] was determined as 31.2%; the “% inhibition of 4T1 cell number” value (substrate: plastic) was -30.3%.

Take `COC(=O)[C@]1(O)C[C@@H]2O[C@@]1(C)n1c3ccccc3c3c4c(c5c6ccccc6n2c5c31)C(=O)NC4` [K-252a, Nocardiopsis sp.]: the “% inhibition of 4T1 cell number” value amounted to 87.4% (substrate: Matrigel); 91.8% (substrate: gelatin); 2.02% under setting [1]; 98.1% under setting [2]; 91.5% (substrate: plastic).

These data come from the supplement of paper PMC8269313.
